Compound activity as filed in PubChem.
IL-1B inflam inh = blocks inflammasome-driven IL-1 beta release; THP-1 LPS/ATP IL-1B secretion, AlphaLISA, 16 h; active compounds read low; 360,000 tested, 4.7% active; AID 743279; activity change, % at 57.5 µM; in the data active = activity change below about -50%; inconclusive = mostly about -30% to -49%
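Secreted IL-1B measured by AlphaLISA bead assay after 16 h compound exposure of THP-1 cells; compounds (final up to 57.5 uM) added 1 h before LPS (250 ng/mL) and ATP (1.25 mM) stimulation; lower signal means less secretion.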
LDHA block = blocks human lactate dehydrogenase A; 480,000 tested, 0.15% active; P00338; purified LDHA, NADH/diaphorase-resazurin fluorescence; active compounds read low; AID 1347041; activity change, % (values are at about 110 or 230 µM); in the data active = activity change below about -30%; inconclusive = mostly about -25% to -30%;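 also: plate controls were DMSO wells for no effect and wells without enzyme for full effect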
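Human LDH5 (2 nM) was incubated with 0.06 mM NADH and 0.2 mM pyruvate for 5 min at room temperature in Tris pH 7.4. Remaining NADH was coupled through diaphorase/resazurin, and resorufin fluorescence was read at 0 and 20 min.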
RORg inh = inhibitors of mouse ROR gamma transcriptional activity; Drosophila S2 Gal4-RORgamma UAS-luciferase reporter, 20 h; Potency, µM (top dose mostly 53.6 µM), without a hit: at the top dose activity change, negative = inhibition, usual class: inhibitors; 310,000 tested, 5.4% active; AID 2551; also: potency is read from the fitted curve at half-maximal effect; nearly all actives have a fitted effect of over 60% in size
Target sequence (P51450 whole entry, looked up, the tested form may be a part): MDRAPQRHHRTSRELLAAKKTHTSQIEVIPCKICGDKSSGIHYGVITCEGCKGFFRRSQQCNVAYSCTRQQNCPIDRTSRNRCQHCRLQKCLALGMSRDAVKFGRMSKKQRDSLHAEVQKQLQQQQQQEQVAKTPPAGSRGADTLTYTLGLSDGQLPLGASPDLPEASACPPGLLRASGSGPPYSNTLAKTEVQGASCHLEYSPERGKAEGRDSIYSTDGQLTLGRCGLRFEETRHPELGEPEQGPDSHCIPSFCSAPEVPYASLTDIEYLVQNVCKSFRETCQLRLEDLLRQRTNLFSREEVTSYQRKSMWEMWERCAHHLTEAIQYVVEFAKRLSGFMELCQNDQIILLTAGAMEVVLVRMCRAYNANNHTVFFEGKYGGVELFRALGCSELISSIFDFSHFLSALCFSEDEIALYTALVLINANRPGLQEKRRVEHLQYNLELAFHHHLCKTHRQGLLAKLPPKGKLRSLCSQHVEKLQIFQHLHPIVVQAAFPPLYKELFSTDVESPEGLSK
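Compounds are pin-transferred onto Drosophila Schneider cells expressing a copper-inducible Gal4–ROR gamma transactivation domain fusion. After 1 hr, copper sulfate is added to 700 uM final; luciferase is read 20 hr later.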
TDP1 cell CPT = growth inhibition of DT40 Tdp1-/-;hTDP1 cells with camptothecin (screen for TDP1 inhibitors); chicken DT40 Tdp1-/-;hTDP1 cells + 20 nM CPT, ATP luminescence, 48 h; Potency, µM (titrated, usually from 46.2 µM), for the others: at the top dose activity change, negative = growth inhibition, actives largely listed as inhibitors; 420,000 tested, 12% active; AID 686979; also: potency is read from the fitted curve at half-maximal effect; nearly all actives have a fitted effect of over 55% in size
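Chicken DT40 Tdp1-/- cells stably complemented with human TDP1 were seeded at 400 cells/well in medium containing 20 nM camptothecin, exposed to pin-transferred compounds, and grown at 37 °C for at least 48 hr. Viability was read as ATP luminescence.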
DT40 TDP1 no CPT = qHTS for Inhibitors of human tyrosyl-DNA phosphodiesterase 1 (TDP1): qHTS in cells in absence of CPT. DT40 Tdp1-/- hTDP1 cells, no CPT, ATP luminescence, 48 h. Potency, µM (top dose mostly 46.2 µM), inactives show at the top dose activity change, negative = growth inhibition, hits mostly inhibitors. 420,000 tested, 15% active. AID 686978, 2013; also: potency is read from the fitted curve at half-maximal effect; nearly all actives have a fitted effect of over 55% in size
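Growth of hTDP1-complemented DT40 Tdp1-knockout cells is measured by ATP luminescence after at least 48 hr compound exposure at 37 °C, with DMSO substituting for the 20 nM CPT used in the parallel screen.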
VP16 counter = inhibits Gal4-VP16 luciferase reporter, ROR gamma counter-screen | Drosophila S2 Gal4-VP16 UAS-luciferase, luminescence, 20 h | Potency, µM (doses to about 53.6 µM), for the others: top-dose activity, negative = inhibition, usual class: inhibitors | 310,000 tested, 3.5% active | AID 2546;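 also: Gal4-VP16 expression switched on by copper sulfate through the metallothionein promoter; potency is read from the fitted curve at half-maximal effect; nearly all actives have a fitted effect of over 50% in size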
* hit, by the source's call. Only some compounds are listed: those with a hit (about 18% of all), similar ones and a draw of the others. Unless noted, calls follow the shape of the dose curve; as a rule, active = well fitted curve in the direction sought with a large enough effect; inconclusive = small, poorly fitted or top-dose-only effect, or another doubt; inactive = no such curve, though single readings can be large; an effect the other way counts as inactive or inconclusive. Unless noted, % is scaled to controls: 0 for no effect and ±100 for the full control effect.

CCN(CC)c1ncnc2c1sc1nc(N3CCOCC3)c3c(c12)CCC3 was read as RORg inh 5.9% and VP16 counter 1.3%.
NC(=O)c1cccc(-c2ccnc3c2CC(C(=O)Nc2ccc(Cl)cc2)O3)c1 (stereo not given) was read as IL-1B inflam inh -3.2, LDHA block -3.7, TDP1 cell CPT 23.1µM* and DT40 TDP1 no CPT 13µM*.
`CCOC(=O)NC(C)C12CC3CC(CC(C3)C1)C2` (stereo not given) gave LDHA block -4.0.
For COc1ccc(NC(=O)C2CCCN2S(=O)(=O)c2cccc3cccnc23)c(OC)c1 (stereo not given) the results were IL-1B inflam inh 41.7, LDHA block -4.2, RORg inh -25.2%, TDP1 cell CPT inconclusive, DT40 TDP1 no CPT inconclusive and VP16 counter -1.6%.
For CN1CCN(C(=O)C2=C[C@H](c3csc4ccccc34)C[C@H](OCc3ccc(CO)cc3)O2)CC1 the results were IL-1B inflam inh -21.9, LDHA block 0.3, RORg inh -3.5%, TDP1 cell CPT inconclusive, DT40 TDP1 no CPT inconclusive and VP16 counter -0.9%.
Screening O=C(Nc1ccccc1)Nc1ccc2nnsc2c1 returned IL-1B inflam inh -95.1*, LDHA block -1.1, RORg inh inconclusive, TDP1 cell CPT 20.6µM*, DT40 TDP1 no CPT 16.4µM* and VP16 counter 22.0%.
For CCOc1ccc(NS(=O)(=O)c2ccc(NC(=S)NC(C)=O)cc2)cc1 the results were IL-1B inflam inh 33.5, LDHA block -3.8, RORg inh 27.1%, TDP1 cell CPT 23.1µM*, DT40 TDP1 no CPT 23.1µM* and VP16 counter -8.6%.
For CCn1c(SCc2ccccc2)nc2c1c(=O)[nH]c(=O)n2C the results were IL-1B inflam inh 48.1, LDHA block -1.8, RORg inh inconclusive, TDP1 cell CPT inconclusive, DT40 TDP1 no CPT 18.4µM* and VP16 counter -2.1%.
For COC(=O)c1ccc2nc(-c3ccco3)c(Cc3ccc(C)cc3)n2c1 the results were IL-1B inflam inh 33.3, LDHA block -1.4, TDP1 cell CPT -97.7% and DT40 TDP1 no CPT inconclusive.
Screening Cc1ccc(NC(=O)CN2CCN(C(=O)CCc3ncc(-c4ccc(C)c(C)c4)o3)CC2)cc1 returned LDHA block -2.1.
For CC1(C)Cc2c(sc(NC(=O)c3ccc4ncsc4c3)c2C(N)=O)C(C)(C)N1 the results were IL-1B inflam inh -215.4*, LDHA block -2.9, RORg inh inconclusive, TDP1 cell CPT inconclusive, DT40 TDP1 no CPT inconclusive and VP16 counter inconclusive.
For Cc1cc(C)c(NC(=O)Nc2ccc3snnc3c2)c(C)c1 the results were LDHA block -2.8, TDP1 cell CPT inconclusive and DT40 TDP1 no CPT 18.4µM*.
`Cc1ccc(-c2cc(C34CC5CC(CC(C5)C3)C4)nc3sc4c(c23)CCC4)cc1` gave LDHA block 0.6.
Screening O=C(NC1CCN(Cc2ccccc2)CC1)c1cc2cc(F)ccc2[nH]1 returned LDHA block 4.1.
For Cc1cc(C)cc(OCC(O)CN2CCN(C(=O)c3ccco3)CC2)c1 (stereo not given) the results were IL-1B inflam inh -16.2, LDHA block -4.2, RORg inh 6.7%, TDP1 cell CPT -21.9%, DT40 TDP1 no CPT 1.7% and VP16 counter -4.6%.
`Fc1ccccc1NC(=S)N/N=C/c1ccccc1Br` gave IL-1B inflam inh 12.7, LDHA block -6.4, RORg inh 3.16µM*, TDP1 cell CPT inconclusive, DT40 TDP1 no CPT inconclusive and VP16 counter 4.47µM*.
CC(c1ccco1)N(C(=O)c1ccccc1NS(=O)(=O)c1ccc(Cl)c([N+](=O)[O-])c1)c1ccccn1 (stereo not given) was read as IL-1B inflam inh -85.6*, LDHA block -1.1, RORg inh -3.0%, TDP1 cell CPT inconclusive, DT40 TDP1 no CPT inconclusive and VP16 counter -4.0%.
CCC(=O)OC1=C(C(C)=O)N(Cc2ccccc2)S(=O)(=O)c2ccccc21 was read as LDHA block 1.2, TDP1 cell CPT 18.4µM* and DT40 TDP1 no CPT inconclusive.
COc1cccc(Oc2coc3cc(OCc4ccccc4F)ccc3c2=O)c1 was read as LDHA block 10.3.
Screening O=C(CN1C(=O)c2ccccc2S1(=O)=O)c1ccc(-c2ccc(Br)cc2)cc1 returned LDHA block 1.3.
Screening O=S(=O)(c1ccccc1)N1CCCC1c1cccs1 (stereo not given) returned IL-1B inflam inh 41.7, LDHA block -9.6, RORg inh 18.6%, TDP1 cell CPT inconclusive, DT40 TDP1 no CPT 11.6µM* and VP16 counter 6.4%.
For Cc1cc(OCC(=O)NC2CCc3ccccc32)ccc1C(C)C (stereo not given) the results were LDHA block 11.3.
`CC1(C)C2CCC1(C)C(NC(=O)Cc1ccccc1)C2` (stereo not given) gave LDHA block 5.3.
`CCNc1c(NC(=O)c2ccc(OC)c(Br)c2)c(=O)oc2ccccc12` gave LDHA block 2.5.
Screening CC1CCN(S(=O)(=O)N2CCCC(C(=O)NCc3ccccc3Cl)C2)CC1 (stereo not given) returned IL-1B inflam inh -14.6, LDHA block -1.1, RORg inh 2.9%, TDP1 cell CPT -18.8%, DT40 TDP1 no CPT -21.0% and VP16 counter -5.9%.
COc1cccc(C(=O)Nc2ccc3[nH]ncc3c2)c1 was read as IL-1B inflam inh -57.3*, LDHA block 1.5, RORg inh -32.7%, TDP1 cell CPT -4.9%, DT40 TDP1 no CPT -28.7% and VP16 counter -29.6%.
Screening COc1ccc(C)cc1S(=O)(=O)N1CCCC(N2CCOCC2)C1 (stereo not given) returned IL-1B inflam inh 0.0, LDHA block -3.6, RORg inh 4.9%, TDP1 cell CPT 3.0%, DT40 TDP1 no CPT 8.2% and VP16 counter -0.9%.
`O=C(NNC(=S)Nc1ccc(Br)cc1)c1ccc(N2CCOCC2)c([N+](=O)[O-])c1` gave IL-1B inflam inh -3.4, LDHA block -3.7, RORg inh 12.6µM*, TDP1 cell CPT -26.2%, DT40 TDP1 no CPT inconclusive and VP16 counter 12.6µM*.
Screening O=C(NC1CCCc2c1cnn2-c1ccccc1F)c1ccccc1N1CCOCC1 (stereo not given) returned IL-1B inflam inh inconclusive, LDHA block 3.1, RORg inh 1.6%, TDP1 cell CPT 16.4µM*, DT40 TDP1 no CPT 13µM* and VP16 counter -2.9%.
